The source made the active and inactive calls. The calls were made as follows: active = hit-call score of the fitted dose curve at least 0.9, where 1 is the maximum; inactive = score below 0.9.
What was measured:
[1] = molecular target: CCAAT/enhancer-binding protein beta (Homo sapiens) (UniProt P17676); assay: ATG_C_EBP_CIS: Attagene CIS-FACTORIAL HepG2 Assay for human CCAAT/Enhancer Binding Protein (C/EBP) beta (AID 2282927); details: HepG2 Attagene cis-factorial transcription factor reporter; actives raise or lower the signal
Chain of CCAAT/enhancer-binding protein beta (Homo sapiens) (P17676 whole entry, looked up, the tested form may be a part): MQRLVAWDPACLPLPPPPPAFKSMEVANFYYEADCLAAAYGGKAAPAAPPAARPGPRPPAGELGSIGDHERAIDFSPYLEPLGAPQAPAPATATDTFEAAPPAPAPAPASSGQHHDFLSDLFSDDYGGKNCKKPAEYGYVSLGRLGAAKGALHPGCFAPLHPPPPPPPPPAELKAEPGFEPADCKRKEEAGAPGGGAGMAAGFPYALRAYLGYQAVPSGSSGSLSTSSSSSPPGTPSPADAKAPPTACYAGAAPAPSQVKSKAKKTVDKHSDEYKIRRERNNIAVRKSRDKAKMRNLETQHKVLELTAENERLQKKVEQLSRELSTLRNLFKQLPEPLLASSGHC
How it was run: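 Endogenous C/EBPb-driven reporter transcripts measured in transfected human HepG2 cells at 24 h via RT-PCR and capillary electrophoresis of labelled fragments. Activity fitted in both directions relative to DMSO baseline.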

[2] = ATG_CMV_CIS: Attagene CIS-FACTORIAL HepG2 Assay for human CMV (Internal Marker) (AID 2282928); details: HepG2 CMV promoter reporter, transcription factor profiling; actives raise or lower the signal;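 also: endpoint acts as a background internal control marker rather than a target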
How it was run: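 Readout: fluorescent reporter cDNA fragments separated by capillary electrophoresis after RT-PCR and HpaI cut. Cells: HepG2 carrying transfected cis-promoter reporter constructs, dosed 24 h. Endpoint serves as background internal-marker control, fit bidirectionally versus DMSO.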

[3] = ATG_DR4_LXR_CIS: Attagene CIS-FACTORIAL HepG2 Assay for human Liver X Receptor (LXR), DR4 submotif (AID 2282929); details: HepG2 Attagene DR4 cis-reporter, mRNA transcription; actives raise or lower the signal
How it was run: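 Measures endogenous transcription factor activity via a DR4-driven reporter transcript in human HepG2 cells. Compounds incubated 24 h; mRNA quantified by RT-PCR and capillary electrophoresis, analysed as gain or loss of signal versus DMSO.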

[4] = ATG_AP_1_CIS: Attagene CIS-FACTORIAL HepG2 Assay for human Activator Protein 1 (AP-1) (AID 2282931); details: HepG2 Attagene cis-factorial AP-1 reporter mRNA; actives raise or lower the signal
How it was run: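 Bidirectional concentration-response fitting against DMSO controls. Underlying signal: reporter mRNA from cis-promoter constructs in transiently transfected HepG2, measured after 24 h by RT-PCR and capillary electrophoresis.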

[5] = ATG_AP_2_CIS: Attagene CIS-FACTORIAL HepG2 Assay for human Activator Protein 2 (AP-2) (AID 2282932); details: HepG2 AP-2 cis-reporter, Attagene transcription factor profiling; actives raise or lower the signal
How it was run: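 Transiently transfected HepG2 cells are exposed to chemical for 24 h. Reporter transcripts are then measured as fluorescence following RT-PCR and capillary separation, and gain- or loss-of-signal is fitted relative to DMSO.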

[6] = ATG_BRE_CIS: Attagene CIS-FACTORIAL HepG2 Assay for human Bone Morphogenetic Protein (BMP) Response Element (BRE) (AID 2282933); details: HepG2 BMP response element reporter, Attagene transcription factor profiling; actives raise or lower the signal
How it was run: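 Fluorescence-labelled reporter cDNA fragments, separated by capillary electrophoresis, gave the signal for this component of a 52-readout multiplex. HepG2 cells were transfected, exposed to chemicals for 24 h, and compared with DMSO using bidirectional fitting.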

[7] = molecular target: Transcription factor E2F1 (Homo sapiens) (UniProt Q01094); assay: ATG_E2F_CIS: Attagene CIS-FACTORIAL HepG2 Assay for human E2F Transcription Factor 1 (AID 2282935); details: HepG2 Attagene cis-reporter, E2F reporter RNA transcripts; actives raise or lower the signal
Chain of Transcription factor E2F1 (Homo sapiens) (Q01094 whole entry, looked up): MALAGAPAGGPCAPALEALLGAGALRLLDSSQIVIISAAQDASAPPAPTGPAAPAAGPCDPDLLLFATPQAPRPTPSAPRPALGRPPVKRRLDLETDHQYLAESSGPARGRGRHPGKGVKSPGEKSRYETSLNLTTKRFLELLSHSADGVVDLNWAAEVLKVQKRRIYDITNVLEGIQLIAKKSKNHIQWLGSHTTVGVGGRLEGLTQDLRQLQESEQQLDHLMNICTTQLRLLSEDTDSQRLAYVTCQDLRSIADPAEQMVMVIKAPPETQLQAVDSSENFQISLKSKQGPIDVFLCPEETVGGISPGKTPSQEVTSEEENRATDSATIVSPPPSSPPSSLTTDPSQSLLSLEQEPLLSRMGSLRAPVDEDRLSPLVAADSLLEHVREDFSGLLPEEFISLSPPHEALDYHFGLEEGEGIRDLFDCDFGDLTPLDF
How it was run: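 Fluorescent RT-PCR products, digested with HpaI for 2 h at 37 C, are separated by capillary electrophoresis. Source RNA comes from transfected HepG2 cultures treated for 24 h.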

[8] = ATG_E_Box_CIS: Attagene CIS-FACTORIAL HepG2 Assay for human Enhancer Box (E-box) (AID 2282936); details: HepG2 E-box cis-reporter transcription, actives raise or lower the signal
How it was run: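 Fluorescent reporter fragments separated by capillary electrophoresis gave the signal; mRNA came from HepG2 cells transfected with cis-element reporters and treated 24 h. Curves fitted bidirectionally relative to DMSO controls.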

[9] = ATG_M_61_CIS: Attagene CIS-FACTORIAL HepG2 Assay for M61 Transcription Factor (Internal Marker) (AID 2282937); details: HepG2 Attagene CIS-FACTORIAL M61 internal marker reporter; actives raise or lower the signal
How it was run: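 Fluorescence from labelled cDNA fragments, separated by capillary electrophoresis, quantifies reporter induction. HepG2 cells bearing transiently transfected cis-promoter MRTUs were incubated with test chemical for 24 h; DMSO defined baseline for gain/loss fitting.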

[10] = ATG_EGR_CIS: Attagene CIS-FACTORIAL HepG2 Assay for human Early Growth Response 1 (EGR1) (AID 2282938); details: HepG2 Attagene CIS-FACTORIAL EGR reporter mRNA; actives raise or lower the signal
How it was run: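 Cell-based multiplex transcription assay: HepG2 carrying transfected cis-element reporter units, 24 h chemical treatment. Fluorescence from capillary electrophoresis of RT-PCR products gives mRNA levels; fitting is bidirectional relative to DMSO.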

[11] = ATG_Ets_CIS: Attagene CIS-FACTORIAL HepG2 Assay for human Erythroblast Transformation Specific (ETS) (AID 2282941); details: HepG2 ETS cis-reporter transcription, actives raise or lower the signal
How it was run: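 RT-PCR/capillary electrophoresis fluorescence read-out of reporter mRNA; HepG2 transient multi-reporter transfection; 24 h compound exposure; gain or loss of signal fitted bidirectionally relative to DMSO.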

[12] = ATG_GATA_CIS: Attagene CIS-FACTORIAL HepG2 Assay for human GATA Binding Protein (AID 2282944); details: HepG2 GATA cis-element reporter, Attagene multiplex mRNA; actives raise or lower the signal
How it was run: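 Cells: HepG2, transiently transfected with cis-regulated reporter transcription units. Exposure: 24 h. Detection: RT-PCR plus capillary electrophoresis of FAM-labeled fragments. Analysis: bidirectional, DMSO as baseline.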

[13] = ATG_GLI_CIS: Attagene CIS-FACTORIAL HepG2 Assay for human Zinc Finger Protein GLI1 (AID 2282945); details: HepG2, Attagene cis-factorial reporter mRNA, GLI element; actives raise or lower the signal
How it was run: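 Bidirectional curve fits relative to DMSO, using reporter mRNA levels from RT-PCR plus capillary electrophoresis. Cells were HepG2 transiently carrying cis-regulated reporter constructs, harvested 24 h after dosing.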

[14] = ATG_ISRE_CIS: Attagene CIS-FACTORIAL HepG2 Assay for human Interferon Regulatory Factor 1 (IRF1) binding to an Interferon-Stimulated Response Element (ISRE) (AID 2282948); details: HepG2 ISRE cis-reporter (Attagene), mRNA transcription readout; actives raise or lower the signal
How it was run: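 Read-out: fluorescent RT-PCR products resolved by capillary electrophoresis, reporting endogenous transcription factor activity via ISRE-driven reporter mRNA in transfected HepG2 cells dosed for 24 h; gain or loss fitted relative to DMSO.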

[15] = ATG_M_32_CIS: Attagene CIS-FACTORIAL HepG2 Assay for M32 Transcription Factor (Internal Marker) (AID 2282949); details: HepG2 Attagene cis-factorial M32 reporter, mRNA; actives raise or lower the signal;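 also: background control marker of the multiplexed CIS panel rather than a real target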
How it was run: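 Using DMSO as baseline, bidirectional curve fits were applied to reporter mRNA signals. These came from transiently transfected HepG2 cells exposed for 24 h, with RNA analysed by RT-PCR, FAM primer extension, HpaI digestion and CE.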

[16] = ATG_M_06_CIS: Attagene CIS-FACTORIAL HepG2 Assay for M06 Transcription Factor (Internal Marker) (AID 2282950); details: HepG2 Attagene CIS-FACTORIAL M06 internal marker reporter; actives raise or lower the signal
How it was run: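 Measured 24 h post-dosing in transiently transfected HepG2 cells, this internal-marker endpoint reports reporter mRNA via RT-PCR with fluorescent primer extension and capillary electrophoresis. DMSO served as negative control and baseline for bidirectional fitting.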

[17] = ATG_MRE_CIS: Attagene CIS-FACTORIAL HepG2 Assay for human Metal Responsive Element (MRE) (AID 2282954); details: HepG2 MRE cis-reporter transcription, Attagene multiplex; actives raise or lower the signal
How it was run: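 Multiplexed cis-reporter assay in human HepG2 liver cells, 24 h incubation with test chemical. Reporter transcripts measured by RT-PCR and capillary electrophoresis; values from bidirectional curve fitting versus DMSO.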

[18] = ATG_PXRE_CIS: Attagene CIS-FACTORIAL HepG2 Assay for human Pregnane X Receptor Element (PXRE) (AID 2282957); details: HepG2 Attagene CIS-FACTORIAL PXRE reporter, mRNA; actives raise or lower the signal
How it was run: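 Bidirectional activity, baselined to DMSO, derived from reporter mRNA fluorescence (RT-PCR plus capillary electrophoresis) in HepG2 cells bearing cis-promoter reporter units, 24 h exposure.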

[19] = ATG_Sox_CIS: Attagene CIS-FACTORIAL HepG2 Assay for human SRY-box transcription factor (SOX) (AID 2282960); details: HepG2 Attagene cis-factorial SOX reporter, mRNA; actives raise or lower the signal
How it was run: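 After 24 h of chemical treatment, transfected HepG2 reporter cells are lysed for total RNA. Transcript levels come from RT-PCR with labelled primer extension and capillary electrophoresis, analysed bidirectionally versus DMSO.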

Measured: AC50

Oc1ccc(Cl)cc1
active: [18] 27.9 µM
inactive: all other assays above

CCN(CC)C(=S)S
active: [2] 100 µM | [4] 65.5 µM | [17] 71.9 µM | [18] 22.7 µM
inactive: all other assays above

O=C1Nc2ccc(Cl)cc2C(c2ccccc2)=NC1O (stereo not given)
inactive: all assays above

COc1cc(OC)c(OC)cc1C=O
active: [18] 50.5 µM
inactive: all other assays above

C=Cc1cccc(CCl)c1
active: [11] 100 µM | [14] 100 µM | [18] 46.2 µM
inactive: all other assays above

Source: PubChem BioAssay (EPA / NIEHS)
